Hits are enriched below; roughly 2.7% of the tested compounds scored in any of these assays.
RXFP1 agonist: activates the human relaxin receptor RXFP1 | Q9HBX9 | 0.3% of 370,000 active | Potency, µM (series often up to 57.5 µM), usual class: activators | AID 2676 | HEK293T-RXFP1 cAMP TR-FRET, 30 min; response scale: percent of porcine relaxin response, buffer zero; active means well fitted activation curve with a large enough effect; inconclusive means small, poorly fitted or top-dose-only effect; further: nearly all actives have a fitted effect of over 60% in size
Target sequence (Q9HBX9 whole entry, looked up): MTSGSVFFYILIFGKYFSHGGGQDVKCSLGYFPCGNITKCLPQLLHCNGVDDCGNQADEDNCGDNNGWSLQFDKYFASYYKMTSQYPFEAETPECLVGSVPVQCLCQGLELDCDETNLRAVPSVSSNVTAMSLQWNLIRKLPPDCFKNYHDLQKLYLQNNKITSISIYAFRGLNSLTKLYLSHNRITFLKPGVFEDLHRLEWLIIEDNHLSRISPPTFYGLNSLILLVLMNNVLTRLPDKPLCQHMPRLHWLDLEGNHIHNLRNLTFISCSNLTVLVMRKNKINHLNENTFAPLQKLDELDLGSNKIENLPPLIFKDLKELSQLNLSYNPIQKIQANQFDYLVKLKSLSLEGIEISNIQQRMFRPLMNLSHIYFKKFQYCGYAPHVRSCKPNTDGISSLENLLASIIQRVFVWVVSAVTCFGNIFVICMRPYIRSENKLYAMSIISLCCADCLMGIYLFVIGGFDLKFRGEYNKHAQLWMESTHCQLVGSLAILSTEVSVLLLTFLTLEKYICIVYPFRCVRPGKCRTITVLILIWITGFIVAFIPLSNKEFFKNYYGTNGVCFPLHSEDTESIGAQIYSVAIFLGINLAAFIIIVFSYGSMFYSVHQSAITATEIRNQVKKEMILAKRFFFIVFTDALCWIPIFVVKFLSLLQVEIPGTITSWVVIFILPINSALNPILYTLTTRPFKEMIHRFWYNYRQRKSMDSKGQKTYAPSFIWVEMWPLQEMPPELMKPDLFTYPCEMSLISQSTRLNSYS
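HEK293 cells stably expressing RXFP1, treated 30 min at 37C with compounds plus PDE4 inhibitor Ro 20174; cAMP measured by HTRF TR-FRET. Normalized to buffer and 29 nM porcine relaxin; EC50 by Hill fit.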
gsp ag: gsp mutant agonism | gsp mutant cells, cAMP HTRF, 30 min | AID 624287 | 0.13% of 340,000 active | Potency, µM (highest dose often 76.9 µM), usual class: activators; active means well fitted activation curve with a large enough effect; inconclusive means small, poorly fitted or top-dose-only effect, or another doubt; inactive means no such curve, though single readings can be large or run the other way; cell line not stated here;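 further: phosphodiesterase inhibitor Ro 20-1724 added with compounds to block cAMP breakdown; nearly all actives have a fitted effect of over 60% in size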
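Cells in DMEM/10% FBS with G418 were pretreated with compounds in DMSO plus […] (300 uM stock) for 30 min at 37C. cAMP was measured by HTRF (cAMP-d2 plus anti-cAMP antibody-K) after 30 min at room temperature.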
ClpP mod: qHTS Assay for Activators of ClpP. ATP-dependent Clp protease proteolytic subunit (Bacillus subtilis (strain 168)), P80244. purified B. subtilis ClpP, FRET peptide cleavage, 20 min. 1.9% of 340,000 active. Potency, µM (series often up to 57.5 µM); active means well fitted falling curve with a large enough effect; inconclusive means small, poorly fitted or top-dose-only effect; inactive means no such curve, though single readings can be large or run the other way; further: the source files actives as falling curves though it sought activators and does not explain the sign; nearly all actives have a fitted effect of over 65% in size
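Purified B. subtilis ClpP, 10 microg/mL final in Tris/HCl pH8 with KCl, BSA, glycerol and Tween-20, cleaved an Abz/nitrotyrosine-quenched decapeptide. Fluorescence (ex 320, em 430) was read at 0 and 20 min at room temperature. Delta was normalized to 5.8 microM ADEP and DMSO/no-enzyme controls.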
gsp antag: antagonizes gsp, the McCune-Albright syndrome mutation. gsp-mutant cells, cAMP HTRF, 30 min. Potency, µM (titrated, usually from 76.9 µM), most hits filed as inhibitors. 0.4% of 340,000 active. AID 624288; calls by dose curve; cell line not stated here;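 further: intracellular cAMP measured with PDE inhibitor Ro 20-1724 present during compound exposure; nearly all actives have a fitted effect of over 65% in size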
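G418-selected cells were plated in DMEM/10% FBS for 16-24 h at 37C, then treated with compounds plus the PDE inhibitor […] (300 uM solution added) for 30 min at 37C. Intracellular cAMP was measured by HTRF after 30 min lysis at room temperature.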
pAkt inh: inhibitors of Akt phosphorylation. Neuro2A IGF-stimulated pAkt S473 HTRF, 20 min; stronger effect = lower value. activity change, % for hits at 50 µM. 0.32% of 360,000 active; in the data active means activity change below about -80%; inconclusive means mostly about -51% to -80%
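Single-point screen (50 µM final compound) in Neuro2A cells stimulated 20 min with 6 nM IGF at 37 deg C. After lysis, Ser473-phosphorylated Akt read by HTRF (ex 330 nm, em 615/665 nm) as the 665/615 ratio.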
RXFP1 antag: antagonists of human relaxin receptor RXFP1; HEK293-RXFP1, relaxin-stimulated cAMP HTRF, 30 min; stronger effect = lower value; activity change, negative = inhibition, % at 57.5 µM; 0.59% of 350,000 active; AID 1259400;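 active means activity change of -60% or lower, but not beyond a set lower limit; inconclusive means change between -60% and -40%, or beyond the set limit; inactive means change above -40%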
Of the large screens only hits and unclear results are named; the others gave an inactive call; ! = not active in a repeat.

CCOc1ccc2oc(-c3ccccc3)c(C(=O)O)c2c1	none
COc1cccc(NC(=O)CN(C)C(C)C(=O)Nc2cc([N+](=O)[O-])ccc2Cl)c1 (configuration not stated)	ClpP mod 32µM
COc1ccc([N+](=O)[O-])cc1NC(=O)c1ccccc1SC	ClpP mod 28µM
CCc1ccc(NC(=O)Cn2c(=O)n(CCCCC(=O)NCCc3ccccc3)c(=O)c3ccccc32)cc1	none (no result: gsp ag, gsp antag, pAkt inh, RXFP1 antag)
S=C(NCCCN1CCOCC1)N1CCN(c2nc(-c3ccc(Cl)cc3)cs2)CC1	gsp ag inconclusive, RXFP1 antag inconclusive
CN(C)c1ccc(C(CNC(=O)COc2ccc(Cl)cc2)N2CCCC2)cc1 (configuration not stated)	RXFP1 antag -64 (no result: pAkt inh)
CN1/C(=C/C(=O)c2ccc(Cl)cc2)Sc2cc3c(cc21)OCO3	gsp antag 31.6µM
CC1(C(=O)NS(=O)(=O)c2ccc(C#N)cc2)CCN1C(=O)Cc1ccc(-c2ccccc2)cc1 (configuration not stated)	none (no result: RXFP1 agonist, gsp ag, gsp antag, RXFP1 antag)
COc1cc(/C=C/C(=O)NCc2cccnc2)cc(OC)c1OC	ClpP mod 25µM
Cc1ccccc1C(=O)Nc1nnc(S(=O)(=O)N(C)Cc2ccco2)s1	gsp ag inconclusive
COc1ccc(C(=O)c2cnc3ccc(C)cc3c2S(=O)(=O)c2ccccc2)cc1	none (no result: gsp ag, gsp antag, pAkt inh)
CC(C)c1ccccc1NC(=O)c1ccccc1NC(=O)C1CCCCC1	none
COc1ccc(OC)c(-c2cc(C3CCN(c4cc(Cl)nc(N)n4)CC3)[nH]n2)c1	ClpP mod inconclusive, gsp antag 35µM
CCCN(C)C[C@@H]1Oc2ncc(Br)cc2C(=O)N([C@@H](C)CO)C[C@H]1C	gsp ag inconclusive (no result: RXFP1 agonist, gsp antag)
N#CC1C(=O)c2ccccc2C1c1ccccc1 (configuration not stated)	RXFP1 antag -92 (no result: RXFP1 agonist)
COc1ccc(-c2oc3ncnc(N)c3c2-c2ccccc2)cc1	ClpP mod 35µM
CCN(CC)C(=O)C1CCN(S(=O)(=O)c2ccc3c(c2)CCCN3C(=O)C2CCC2)CC1	RXFP1 antag -79.0
O=C(CSc1nc(=O)n(CCN2CCOCC2)c2c1CCC2)Nc1ccccc1	none (no result: gsp ag, gsp antag, pAkt inh)
Cc1cc(NC(=O)CSc2ncnc3c2cnn3-c2cccc(Cl)c2)no1	RXFP1 agonist 6.31µM (no result: ClpP mod)
O=C(C[n+]1ccncc1)c1ccc(Br)cc1	none (no result: RXFP1 agonist, gsp ag, gsp antag, pAkt inh, RXFP1 antag)
C=CCNC(=O)c1ccc2nc(-c3ccccc3)c(-c3ccccc3)nc2c1	ClpP mod 20µM
N#Cc1nc(Cc2ccccc2)oc1N1CCC(Cc2ccccc2)CC1	none
Cc1cc(C)c(NC(=O)COC(=O)Cc2cccs2)c(C)c1	RXFP1 antag -109.4 (no result: ClpP mod)
Cc1ccc(SCC(=O)NC(=O)NCc2ccccc2)c(C)c1	ClpP mod 35.5µM
O=C(Nc1sc2c(c1-c1nc3ccccc3[nH]1)CCCC2)C1CCCC1	ClpP mod 10µM, gsp antag inconclusive
O=c1oc2cc(OCc3c(F)c(F)c(F)c(F)c3F)ccc2cc1-c1ccccn1	ClpP mod 15.8µM
COc1ccc(-c2nnc(-c3ccc(N)cc3)o2)cc1	ClpP mod 28µM
O=C(Nc1ccc2ccccc2c1)c1cn(-c2ccccc2)nc1-c1cccs1	ClpP mod 32µM
CCOc1ccc(C(C)NC(=O)c2cc(=O)[nH]c3ccccc23)cc1OCC (configuration not stated)	none (no result: ClpP mod)
CCc1nc2c(OCC(=O)C(C)(C)C)cccn2c1N(C=O)CC(=O)N(C)C	none (no result: RXFP1 agonist, gsp ag, gsp antag, RXFP1 antag)
CC(C)c1ccccc1NC(=S)NC(=O)C1CCCCC1	gsp ag inconclusive, RXFP1 antag -65 (no result: RXFP1 agonist)
CC1(C(=O)O)CCC(C(=O)Nc2ccc(OC(F)(F)Cl)cc2)C1(C)C (configuration not stated)	none
N#C/C(=C\c1ccc[nH]1)C(=O)Nc1ccccc1F	gsp ag inconclusive
COc1ccc(OC)c(NC(=O)Cn2cnc3sc(C)c(S(=O)(=O)N4CCN(c5ccccc5OC)CC4)c3c2=O)c1	none (no result: gsp ag, gsp antag, pAkt inh)
CCN1CCc2c(sc3c2c(NCc2ccco2)nc2nnnn23)C1	gsp ag inconclusive, ClpP mod 13µM
CN(C)CCNc1ncnc2sc(-c3ccccc3)cc12	none
CCOC(=O)c1sc(C)c2c1NC(C)(c1cccs1)NC2=O (configuration not stated)	ClpP mod 28µM
CN1C(CSCC(F)(F)F)Nc2cc(Cl)c(S(N)(=O)=O)cc2S1(=O)=O (configuration not stated)	none (no result: RXFP1 agonist, gsp ag, ClpP mod, gsp antag, pAkt inh)
O=CN1CCN(C(=O)c2ccc([N+](=O)[O-])cc2)CC1	none
CN(C)c1ccc(NC(=O)c2cn(-c3ccccc3)nc2-c2cccs2)cc1	none
CSCCC(NC(=O)c1ccc(Cl)cc1Cl)C(=O)N(C)Cc1nc2ccccc2c(=O)[nH]1 (configuration not stated)	none
COc1ccc(CNC(=O)c2ccc(S(=O)(=O)N3CC(C)CC(C)C3)cc2)cc1OC (configuration not stated)	none (no result: RXFP1 agonist)
COC(=O)c1ccccc1N(Cc1ccccc1)S(C)(=O)=O	ClpP mod 25µM
CCCCN(CC)CCNC(=O)c1cc2c(-c3ccc(Cl)cc3)nn(C)c2s1	gsp ag inconclusive, RXFP1 antag -103.8!
COc1cc2[nH]c(=O)n(CCCC(=O)NCc3ccccc3)c(=O)c2cc1OC	none (no result: gsp ag, gsp antag, pAkt inh, RXFP1 antag)
C/C=C(\C)C(=O)OC1c2c(ccc3ccc(=O)oc23)OC(C)(C)C1OC(C)=O (configuration not stated)	ClpP mod 32µM
O=C(CCC1CCCC1)NNC(=O)c1cccc(Cl)c1	none
COc1ccc(S(=O)(=O)N2CCCCCC2)cc1C(=O)N(C)Cc1ccc(Cl)cc1Cl	none (no result: ClpP mod)
O=C(CSc1ccc(-c2ccc(-n3cccn3)cc2)nn1)Nc1ccccc1F	ClpP mod 15.8µM
CC(C)C(=O)N1CCN(c2ccc(NC(=O)COc3ccccc3[N+](=O)[O-])cc2)CC1	gsp antag 28µM (no result: ClpP mod)
CC(CNC(=O)c1ccc(CSc2nc3ccncc3n2Cc2cccc(F)c2)cc1)c1ccccc1 (configuration not stated)	none (no result: gsp ag, gsp antag, pAkt inh)
Cc1ccc(-c2c(C(=O)N/N=C/c3ccc4c(c3)OCO4)nnn2-c2nonc2N)cc1	gsp antag 25µM
CCC(C)NC(=O)CN1C(=O)NC2NC(=O)NC21 (configuration not stated)	none
CCOC(=O)c1[nH]c2ccc(OC)cc2c1NC(=O)C(C)N1CCC2(CC1)OCCO2 (configuration not stated)	none (no result: gsp ag, ClpP mod, gsp antag, pAkt inh, RXFP1 antag)

Screens deposited in PubChem by National Center for Advancing Translational Sciences (NCATS).
